Source: the supplement of paper PMC10849652
Targets with a hit are over-represented here; the source holds about 8,800 in all. About 0.5% of all pairs of compound and target were hits.

Legend:
Test in all cases: log2 fold change, soluble protein after heating vs DMSO (PISA); higher = thermal stabilisation; K562 lysate, 10 uM; active = over 0.2 and 3.5 SD of the protein, either way, in both replicates (recomputed)
vemurafenib = compound: CCCS(=O)(=O)Nc1ccc(F)c(C(=O)c2c[nH]c3ncc(-c4ccc(Cl)cc4)cc23)c1F [vemurafenib]
How it was run: (§1)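 Quantification was by TMTpro 16plex LC-MS/MS with equalised channel sums, applied to the supernatant after 21,000xg for 90 min. Samples were crude K562 extract at 1 mg/mL protein in PBS pH 7.4 with 1 mM MgCl2, treated with 10 μM compound for 30 min, heated for 3 min across 48°C-58°C, pooled and brought to 0.5% NP-40 at 4°C. Values are log-two fold changes in thermal stability relative to solvent controls, from duplicates.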

[1] = compound: CCCS(=O)(=O)Nc1ccc(F)c(C(=O)c2c[nH]c3ncc(Cl)cc23)c1F
How it was run: as §1

barasertib = compound: CCN(CCCOc1ccc2c(Nc3cc(CC(=O)Nc4cccc(F)c4)[nH]n3)ncnc2c1)CCOP(=O)(O)O [barasertib]
How it was run: as §1

[2] = compound: CC[C@@H]1C(=O)N(C)c2cnc(Nc3ccc(C(=O)NC4CCN(C)CC4)cc3OC)nc2N1C1CCCC1
How it was run: as §1

volasertib = compound: CC[C@@H]1C(=O)N(C)c2cnc(Nc3ccc(C(=O)N[C@H]4CC[C@H](N5CCN(CC6CC6)CC5)CC4)cc3OC)nc2N1C(C)C [volasertib]
How it was run: as §1

[3] = compound: CCn1c(C(=O)N(C2CC2)C2CC2)cc2c3c(ncn3C)c(Nc3cc(C)n(C)n3)nc21
How it was run: as §1

[4] = compound: CCn1cc(-c2ccnc3[nH]c(-c4cccc(CN(C)C)c4)cc23)c(-c2ccc(NC(=O)N(C)C)cc2)n1
How it was run: as §1

[5] = compound: CN1CCC(CNc2ccc3ncc(-c4cccc(OC(F)(F)F)c4)n3n2)CC1
How it was run: as §1

saracatinib = compound: CN1CCN(CCOc2cc(OC3CCOCC3)c3c(Nc4c(Cl)ccc5c4OCO5)ncnc3c2)CC1 [saracatinib]
How it was run: as §1

sotrastaurin = compound: CN1CCN(c2nc(C3=C(c4c[nH]c5ccccc45)C(=O)NC3=O)c3ccccc3n2)CC1 [sotrastaurin]
How it was run: as §1

alvocidib = compound: CN1CC[C@H](c2c(O)cc(O)c3c(=O)cc(-c4ccccc4Cl)oc23)[C@H](O)C1 [alvocidib]
How it was run: as §1

Tubastatin A = compound: CN1CCc2c(c3ccccc3n2Cc2ccc(C(=O)NO)cc2)C1 [Tubastatin A]
How it was run: as §1

[6] = compound: CNC(=O)C1=CC=CC=C1NC2=NC(=NC=C2Cl)NC3=C(C=C(C=C3)N4CCOCC4)OC
How it was run: as §1

defactinib = compound: CNC(=O)c1ccc(Nc2ncc(C(F)(F)F)c(NCc3nccnc3N(C)S(C)(=O)=O)n2)cc1 [defactinib]
How it was run: as §1

[7] = compound: CNc1nc(-c2ccc3c(N)n[nH]c3c2)cc(N2C[C@@H](C(=O)NC3CCCCC3)CC[C@H]2C)n1
How it was run: as §1

encorafenib = compound: COC(=O)N[C@@H](C)CNc1nccc(-c2cn(C(C)C)nc2-c2cc(Cl)cc(NS(C)(=O)=O)c2F)n1 [encorafenib]
How it was run: as §1

[8] = compound: COC(=O)[C@H](CCSC)NC(=O)C1=C(C=C(C=C1)NC[C@H](CS)N)C2=CC=CC=C2
How it was run: as §1

alisertib = compound: COc1cc(Nc2ncc3c(n2)-c2ccc(Cl)cc2C(c2c(F)cccc2OC)=NC3)ccc1C(=O)O [alisertib]
How it was run: as §1

[9] = compound: COc1cc2nc(-c3cc(F)ccc3O)nc(N[C@@H]3CNC[C@H]3C(C)(C)O)c2cc1OC
How it was run: as §1

gefitinib = compound: COc1cc2ncnc(Nc3ccc(F)c(Cl)c3)c2cc1OCCCN1CCOCC1 [gefitinib]
How it was run: as §1

Measured: log2 fold change

HSPB1 (UniProt P04792)
Sequence of UniProt P04792 (P04792 whole entry, looked up): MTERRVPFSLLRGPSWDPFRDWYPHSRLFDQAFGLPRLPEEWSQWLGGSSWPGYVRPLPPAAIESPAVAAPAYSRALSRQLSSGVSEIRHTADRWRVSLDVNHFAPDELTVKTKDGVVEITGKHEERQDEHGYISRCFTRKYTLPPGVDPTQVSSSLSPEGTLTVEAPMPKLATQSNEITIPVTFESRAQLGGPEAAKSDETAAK
inactive: vemurafenib -0.001 | [1] -0.003 | barasertib 0.019 | [2] 0.008 | volasertib -0.02 | [3] 0.01 | [4] 0.005 | [5] -0.042 | saracatinib 0.024 | sotrastaurin 0.005 | alvocidib 0.003 | Tubastatin A -0.023 | [6] -0.003 | defactinib 0 | [7] -0.036 | encorafenib -0.001 | [8] 0.025 | alisertib 0.012 | [9] 0.009 | gefitinib -0.012

HDAC6 (UniProt Q9UBN7)
inactive: vemurafenib -0.02 | [1] 0.01 | barasertib -0.017 | [2] -0.035 | volasertib -0.047 | [3] -0.023 | [4] 0.073 | [5] -0.011 | saracatinib -0.011 | sotrastaurin 0.008 | alvocidib -0.006 | Tubastatin A 0.11 | [6] -0.015 | defactinib -0.003 | [7] -0.013 | encorafenib -0.017 | [8] 0.06 | alisertib 0.013 | [9] 0.001 | gefitinib -0.012

GON4L (UniProt Q3T8J9)
inactive: vemurafenib 0 | [1] 0.054 | barasertib 0.097 | [2] -0.064 | volasertib -0.018 | [3] 0.02 | [4] -0.104 | [5] -0.027 | saracatinib -0.019 | sotrastaurin 0.016 | alvocidib 0.019 | Tubastatin A -0.114 | [6] 0.028 | defactinib -0.001 | [7] 0.007 | encorafenib 0.092 | [8] 0.107 | alisertib -0.015 | [9] -0.027 | gefitinib -0.074

GNE isoform 2 (UniProt Q9Y223)
Sequence of UniProt Q9Y223 (Q9Y223 whole entry, looked up): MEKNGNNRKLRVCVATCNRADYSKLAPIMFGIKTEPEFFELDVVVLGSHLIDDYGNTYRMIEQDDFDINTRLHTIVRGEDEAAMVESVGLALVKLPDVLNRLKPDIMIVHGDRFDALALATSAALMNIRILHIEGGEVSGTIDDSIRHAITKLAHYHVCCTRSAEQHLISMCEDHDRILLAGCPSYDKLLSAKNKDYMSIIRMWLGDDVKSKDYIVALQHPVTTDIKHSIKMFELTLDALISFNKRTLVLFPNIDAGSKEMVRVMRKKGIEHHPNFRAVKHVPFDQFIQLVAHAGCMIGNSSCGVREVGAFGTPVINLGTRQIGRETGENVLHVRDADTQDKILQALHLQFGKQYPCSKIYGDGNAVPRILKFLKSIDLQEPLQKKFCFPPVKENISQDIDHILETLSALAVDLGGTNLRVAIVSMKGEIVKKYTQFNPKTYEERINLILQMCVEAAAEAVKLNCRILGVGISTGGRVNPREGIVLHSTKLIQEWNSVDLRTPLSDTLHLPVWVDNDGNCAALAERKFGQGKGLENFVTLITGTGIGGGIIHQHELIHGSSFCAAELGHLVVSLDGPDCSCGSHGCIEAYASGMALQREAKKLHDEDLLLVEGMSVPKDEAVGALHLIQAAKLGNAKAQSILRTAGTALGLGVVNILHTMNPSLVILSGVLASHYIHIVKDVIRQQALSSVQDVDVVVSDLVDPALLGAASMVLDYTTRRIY
inactive: vemurafenib 0.024 | [1] 0.027 | barasertib 0.03 | [2] -0.107 | volasertib -0.095 | [3] 0.039 | [4] 0.008 | [5] -0.053 | saracatinib -0.003 | sotrastaurin -0.029 | alvocidib 0.028 | Tubastatin A -0.12 | [6] 0.016 | defactinib -0.011 | [7] -0.024 | encorafenib -0.008 | [8] 0.176 | alisertib 0.041 | [9] 0.026 | gefitinib -0.014

H2AFY (UniProt O75367)
Sequence of UniProt O75367 (O75367 whole entry, looked up): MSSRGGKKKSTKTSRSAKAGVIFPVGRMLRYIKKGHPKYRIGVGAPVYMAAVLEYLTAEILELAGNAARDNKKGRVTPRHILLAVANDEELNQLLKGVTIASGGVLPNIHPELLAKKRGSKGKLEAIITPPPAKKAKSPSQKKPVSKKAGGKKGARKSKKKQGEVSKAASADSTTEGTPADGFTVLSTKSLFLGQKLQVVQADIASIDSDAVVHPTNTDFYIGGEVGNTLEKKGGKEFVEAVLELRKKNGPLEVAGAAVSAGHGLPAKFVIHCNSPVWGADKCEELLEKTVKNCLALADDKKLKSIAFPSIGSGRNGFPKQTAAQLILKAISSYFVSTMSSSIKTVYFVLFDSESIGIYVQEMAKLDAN
active: [7] 0.329
inactive: vemurafenib -0.042 | [1] 0.013 | barasertib 0.094 | [2] 0.131 | volasertib -0.036 | [3] -0.001 | [4] -0.059 | [5] 0.056 | saracatinib -0.077 | sotrastaurin 0.104 | alvocidib -0.034 | Tubastatin A 0.079 | [6] -0.026 | defactinib 0.106 | encorafenib 0.094 | [8] 0.014 | alisertib 0.001 | [9] 0 | gefitinib 0

KCT2 (UniProt Q8NC54)
Sequence of UniProt Q8NC54 (Q8NC54 whole entry, looked up): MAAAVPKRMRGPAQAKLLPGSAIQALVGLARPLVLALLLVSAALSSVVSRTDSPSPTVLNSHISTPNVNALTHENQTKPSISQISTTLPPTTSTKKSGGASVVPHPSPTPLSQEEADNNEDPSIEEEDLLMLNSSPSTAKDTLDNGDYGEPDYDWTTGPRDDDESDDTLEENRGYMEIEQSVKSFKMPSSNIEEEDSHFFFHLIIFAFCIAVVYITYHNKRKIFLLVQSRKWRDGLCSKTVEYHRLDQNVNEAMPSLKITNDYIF
active: [4] -0.374
inactive: vemurafenib 0.046 | [1] 0.023 | barasertib 0.127 | [2] 0.054 | volasertib -0.001 | [3] -0.038 | [5] 0.153 | saracatinib 0.089 | sotrastaurin 0.038 | alvocidib -0.137 | Tubastatin A 0.029 | [6] -0.001 | defactinib -0.012 | [7] 0.013 | encorafenib 0.031 | [8] -0.035 | alisertib 0.077 | [9] 0 | gefitinib -0.037

KHDRBS1 (UniProt Q07666)
Sequence of UniProt Q07666 (Q07666 whole entry, looked up): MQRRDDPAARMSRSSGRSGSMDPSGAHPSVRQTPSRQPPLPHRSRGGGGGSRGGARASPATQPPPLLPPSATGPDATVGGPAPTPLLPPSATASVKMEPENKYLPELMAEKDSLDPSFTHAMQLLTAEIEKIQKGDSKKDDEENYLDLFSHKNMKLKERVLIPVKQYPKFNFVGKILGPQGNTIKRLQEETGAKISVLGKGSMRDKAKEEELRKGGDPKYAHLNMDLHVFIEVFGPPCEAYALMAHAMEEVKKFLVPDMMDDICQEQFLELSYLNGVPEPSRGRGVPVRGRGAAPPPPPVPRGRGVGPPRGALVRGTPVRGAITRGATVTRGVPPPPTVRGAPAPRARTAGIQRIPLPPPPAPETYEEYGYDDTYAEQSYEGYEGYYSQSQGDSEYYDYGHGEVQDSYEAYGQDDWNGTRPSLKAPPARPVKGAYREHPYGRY
inactive: vemurafenib -0.025 | [1] 0.004 | barasertib 0.034 | [2] -0.024 | volasertib -0.024 | [3] -0.002 | [4] 0.083 | [5] -0.048 | saracatinib -0.004 | sotrastaurin -0.008 | alvocidib 0.039 | Tubastatin A -0.045 | [6] 0.017 | defactinib -0.006 | [7] 0.007 | encorafenib 0.019 | [8] -0.139 | alisertib -0.025 | [9] 0.011 | gefitinib -0.01

GMIP (UniProt Q9P107)
inactive: vemurafenib 0.041 | [1] 0.048 | barasertib -0.024 | [2] -0.01 | volasertib 0 | [3] -0.005 | [4] -0.027 | [5] -0.004 | saracatinib 0.007 | sotrastaurin 0.034 | alvocidib -0.078 | Tubastatin A -0.139 | [6] 0.088 | defactinib 0.033 | [7] -0.01 | encorafenib 0.061 | [8] 0.031 | alisertib -0.014 | [9] -0.078 | gefitinib 0.11

HK1 isoform 2 (UniProt P19367)
Sequence of UniProt P19367 (P19367 whole entry, looked up): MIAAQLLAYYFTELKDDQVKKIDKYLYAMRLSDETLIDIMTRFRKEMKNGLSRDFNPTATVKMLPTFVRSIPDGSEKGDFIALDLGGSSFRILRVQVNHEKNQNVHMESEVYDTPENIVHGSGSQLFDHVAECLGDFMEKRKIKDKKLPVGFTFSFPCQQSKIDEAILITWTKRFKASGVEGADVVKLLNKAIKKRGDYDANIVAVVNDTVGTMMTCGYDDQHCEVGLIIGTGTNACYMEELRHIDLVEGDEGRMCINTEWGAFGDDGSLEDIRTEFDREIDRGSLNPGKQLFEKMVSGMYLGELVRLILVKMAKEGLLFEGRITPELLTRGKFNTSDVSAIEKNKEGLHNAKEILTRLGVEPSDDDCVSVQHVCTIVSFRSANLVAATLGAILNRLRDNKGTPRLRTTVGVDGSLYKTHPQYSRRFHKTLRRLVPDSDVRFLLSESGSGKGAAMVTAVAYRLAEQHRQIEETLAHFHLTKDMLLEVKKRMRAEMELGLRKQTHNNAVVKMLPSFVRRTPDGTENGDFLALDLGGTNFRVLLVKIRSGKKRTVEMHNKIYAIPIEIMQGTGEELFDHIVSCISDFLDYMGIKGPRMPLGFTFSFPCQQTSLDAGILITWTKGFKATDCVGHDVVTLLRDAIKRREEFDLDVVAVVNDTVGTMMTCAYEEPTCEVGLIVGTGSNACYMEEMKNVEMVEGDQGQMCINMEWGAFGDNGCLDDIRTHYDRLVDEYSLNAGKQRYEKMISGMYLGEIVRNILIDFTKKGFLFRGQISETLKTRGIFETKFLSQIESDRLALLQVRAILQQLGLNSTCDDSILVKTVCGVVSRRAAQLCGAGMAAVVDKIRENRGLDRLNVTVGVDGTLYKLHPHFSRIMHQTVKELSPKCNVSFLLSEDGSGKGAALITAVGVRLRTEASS
inactive: vemurafenib 0.009 | [1] 0.003 | barasertib 0.012 | [2] -0.023 | volasertib -0.004 | [3] 0.014 | [4] -0.008 | [5] -0.013 | saracatinib -0.015 | sotrastaurin 0.004 | alvocidib -0.001 | Tubastatin A -0.038 | [6] -0.009 | defactinib 0.001 | [7] -0.011 | encorafenib 0.003 | [8] 0.004 | alisertib 0.017 | [9] -0.007 | gefitinib -0.011

GRK2 (UniProt P25098)
Sequence of UniProt P25098 (P25098 whole entry, looked up): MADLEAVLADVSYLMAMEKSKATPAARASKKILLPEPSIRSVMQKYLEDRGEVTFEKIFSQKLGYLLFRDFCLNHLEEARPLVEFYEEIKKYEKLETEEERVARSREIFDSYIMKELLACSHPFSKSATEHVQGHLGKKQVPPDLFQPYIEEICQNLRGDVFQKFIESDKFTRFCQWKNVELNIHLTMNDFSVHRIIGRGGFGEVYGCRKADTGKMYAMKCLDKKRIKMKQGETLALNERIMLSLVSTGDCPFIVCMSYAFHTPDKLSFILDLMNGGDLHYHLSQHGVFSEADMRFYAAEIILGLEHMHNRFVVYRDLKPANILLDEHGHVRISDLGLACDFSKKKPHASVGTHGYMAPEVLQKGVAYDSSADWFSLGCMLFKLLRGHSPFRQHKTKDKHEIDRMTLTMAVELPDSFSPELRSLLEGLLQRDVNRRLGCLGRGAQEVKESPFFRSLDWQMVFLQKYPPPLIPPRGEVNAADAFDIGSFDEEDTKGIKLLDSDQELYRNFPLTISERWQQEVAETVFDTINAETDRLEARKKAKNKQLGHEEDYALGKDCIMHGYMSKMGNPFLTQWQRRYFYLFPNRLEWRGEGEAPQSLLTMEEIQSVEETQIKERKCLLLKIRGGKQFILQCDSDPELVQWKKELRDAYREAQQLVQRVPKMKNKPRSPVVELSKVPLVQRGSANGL
inactive: vemurafenib -0.019 | [1] 0.016 | barasertib -0.006 | [2] -0.08 | volasertib -0.05 | [3] 0.003 | [4] -0.054 | [5] -0.016 | saracatinib -0.009 | sotrastaurin 0.01 | alvocidib 0.001 | Tubastatin A -0.08 | [6] 0.068 | defactinib 0.106 | [7] 0.044 | encorafenib 0.001 | [8] 0.086 | alisertib -0.042 | [9] 0.066 | gefitinib -0.041

IARS (UniProt P41252)
inactive: vemurafenib 0.004 | [1] 0.011 | barasertib 0.026 | [2] -0.086 | volasertib -0.079 | [3] 0.048 | [4] 0.044 | [5] -0.111 | saracatinib 0.006 | sotrastaurin 0.014 | alvocidib 0.006 | Tubastatin A -0.134 | [6] 0.01 | defactinib 0.02 | [7] -0.03 | encorafenib 0 | [8] 0.134 | alisertib 0.02 | [9] 0.008 | gefitinib -0.021

GOLPH3 (UniProt Q9H4A6)
inactive: vemurafenib -0.007 | [1] 0.015 | barasertib 0.036 | [2] -0.016 | volasertib -0.041 | [3] 0.018 | [4] -0.029 | [5] -0.103 | saracatinib 0.021 | sotrastaurin -0.053 | alvocidib 0.001 | Tubastatin A -0.123 | [6] 0.075 | defactinib 0.015 | [7] -0.1 | encorafenib 0.051 | alisertib -0.018 | [9] -0.024 | gefitinib -0.011
active: [8] -0.6

HS1BP3 (UniProt Q53T59)
Sequence of UniProt Q53T59 (Q53T59 whole entry, looked up): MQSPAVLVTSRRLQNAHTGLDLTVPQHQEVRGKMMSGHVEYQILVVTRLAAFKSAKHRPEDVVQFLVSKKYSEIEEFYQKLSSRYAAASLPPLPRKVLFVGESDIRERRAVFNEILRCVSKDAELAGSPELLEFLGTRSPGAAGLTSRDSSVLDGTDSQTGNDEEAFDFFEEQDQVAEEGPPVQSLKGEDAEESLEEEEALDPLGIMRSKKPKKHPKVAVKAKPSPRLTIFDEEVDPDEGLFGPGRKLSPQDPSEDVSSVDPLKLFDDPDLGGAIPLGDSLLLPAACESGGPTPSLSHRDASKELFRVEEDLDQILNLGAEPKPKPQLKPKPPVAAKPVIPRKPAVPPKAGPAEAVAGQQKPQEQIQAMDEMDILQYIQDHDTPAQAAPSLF
inactive: vemurafenib -0.003 | [1] -0.012 | barasertib 0.056 | [2] 0.029 | volasertib -0.002 | [3] 0.014 | [4] -0.238 | [5] 0.092 | saracatinib 0.082 | sotrastaurin 0.013 | alvocidib -0.054 | Tubastatin A 0.034 | [6] -0.015 | defactinib -0.016 | [7] -0.052 | encorafenib 0.009 | [8] -0.088 | alisertib -0.021 | [9] 0.021 | gefitinib -0.031

HSP90AA4P (UniProt Q58FG1)
Sequence of UniProt Q58FG1 (Q58FG1 whole entry, looked up): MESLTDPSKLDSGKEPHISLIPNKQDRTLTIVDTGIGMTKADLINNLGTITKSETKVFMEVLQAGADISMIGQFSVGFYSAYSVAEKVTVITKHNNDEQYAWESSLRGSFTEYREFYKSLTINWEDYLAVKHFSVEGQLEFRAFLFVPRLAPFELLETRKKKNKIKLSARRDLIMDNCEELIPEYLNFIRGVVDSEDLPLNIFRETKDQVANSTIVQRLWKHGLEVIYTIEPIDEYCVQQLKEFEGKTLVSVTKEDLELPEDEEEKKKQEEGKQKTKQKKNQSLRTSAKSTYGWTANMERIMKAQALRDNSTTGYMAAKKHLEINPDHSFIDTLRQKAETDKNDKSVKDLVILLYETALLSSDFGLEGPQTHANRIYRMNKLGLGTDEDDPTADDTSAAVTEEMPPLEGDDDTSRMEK
inactive: vemurafenib -0.002 | [1] 0 | barasertib 0.377 | [2] 0.006 | volasertib 0.005 | [3] -0.076 | [4] 0.26 | [5] 0.041 | saracatinib -0.03 | sotrastaurin 0.033 | alvocidib -0.228 | Tubastatin A 0.052 | [6] -0.081 | defactinib -0.213 | [7] -0.046 | encorafenib -0.022 | [8] 0.123 | alisertib -0.012 | [9] 0.068 | gefitinib 0.042

GTF2I (UniProt P78347)
inactive: vemurafenib -0.004 | [1] 0.031 | barasertib 0.034 | [2] -0.055 | volasertib -0.036 | [3] 0.005 | [4] -0.054 | [5] -0.033 | saracatinib 0.014 | sotrastaurin 0.01 | alvocidib 0.05 | Tubastatin A -0.096 | [6] 0.012 | defactinib 0.018 | [7] -0.035 | encorafenib 0.015 | [8] 0.14 | alisertib 0.011 | [9] 0.004 | gefitinib -0.01

GOLPH3L (UniProt Q9H4A5)
Sequence of UniProt Q9H4A5 (Q9H4A5 whole entry, looked up): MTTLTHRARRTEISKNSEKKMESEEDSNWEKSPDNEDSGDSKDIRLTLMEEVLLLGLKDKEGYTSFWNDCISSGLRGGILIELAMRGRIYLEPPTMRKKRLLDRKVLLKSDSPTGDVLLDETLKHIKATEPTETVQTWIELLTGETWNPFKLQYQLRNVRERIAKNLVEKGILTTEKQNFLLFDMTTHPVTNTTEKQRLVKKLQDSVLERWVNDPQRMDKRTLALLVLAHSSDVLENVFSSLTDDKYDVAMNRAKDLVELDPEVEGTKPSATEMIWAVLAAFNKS
active: [8] -0.395
inactive: vemurafenib 0.068 | [1] 0.025 | barasertib 0.033 | [2] -0.055 | volasertib -0.023 | [3] 0.048 | [4] -0.034 | [5] -0.08 | saracatinib 0.046 | sotrastaurin -0.092 | alvocidib 0.018 | Tubastatin A -0.083 | [6] -0.005 | defactinib -0.077 | [7] 0.008 | encorafenib 0.063 | alisertib 0.026 | [9] -0.059 | gefitinib 0.018
